Tau fibril ThT: qHTS for Inhibitors of Tau Fibril Formation, Thioflavin T Binding; Microtubule-associated protein tau (Homo sapiens), P10636; recombinant tau K18 P301L, heparin-induced fibrillization, ThT fluorescence; AID 1460, 2008; Potency, µM (top dose mostly 57.4 µM), inactives show at the top dose activity, negative = inhibition, actives largely listed as inhibitors; 270,000 compounds, 2.1% hits; note: nearly all actives have a fitted effect of over 55% in size
Target sequence (P10636 561-689 P618L limits assumed): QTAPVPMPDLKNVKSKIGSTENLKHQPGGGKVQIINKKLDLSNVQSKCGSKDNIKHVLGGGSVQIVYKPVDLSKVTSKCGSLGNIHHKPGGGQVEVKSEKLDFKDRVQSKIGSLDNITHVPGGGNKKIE
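Using a mix of unlabeled (15 uM) and Alexa 594-labeled (0.24 uM) tau K18 P301L, heparin-triggered fibrillization over 6 hr at 37 C was scored by ThT fluorescence.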
Tau fibril FP: qHTS for Inhibitors of Tau Fibril Formation, Fluorescence Polarization; Microtubule-associated protein tau (Homo sapiens), P10636; K18 P301L tau heparin fibrillization, Alexa594 FP, 6 h; Potency, µM (highest dose often 57.7 µM), inactives show top-dose activity, negative = inhibition, actives largely listed as inhibitors; 280,000 compounds, 0.39% hits; note: nearly all actives have a fitted effect of over 55% in size
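Compound effects on tau fibrillization are measured by Alexa 594 fluorescence polarization (ex 555, em 632 nm). K18 P301L tau is used at 15 uM with 0.24 uM labeled tracer, and 20 uM heparin induces aggregation over 6 hr at 37 C.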
TRb SRC2 PPI: qHTS for Inhibitors of the Interaction of Thyroid Hormone Receptor and Steroid Receptor Coregulator 2; Potency, µM (series often up to 106 µM), for inactives: at the highest dose activity change, negative = inhibition, actives largely listed as inhibitors; Thyroid hormone receptor beta (Homo sapiens), P10828; AID 1469, 2008; TRbeta-SRC2 peptide binding, fluorescence polarization; receptor liganded with 1 µM T3; 280,000 compounds, 0.065% hits;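 note: plate controls were bound peptide for no effect and peptide without receptor for full effect; nearly all actives have a fitted effect of over 50% in size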
Target sequence (P10828 whole entry, looked up): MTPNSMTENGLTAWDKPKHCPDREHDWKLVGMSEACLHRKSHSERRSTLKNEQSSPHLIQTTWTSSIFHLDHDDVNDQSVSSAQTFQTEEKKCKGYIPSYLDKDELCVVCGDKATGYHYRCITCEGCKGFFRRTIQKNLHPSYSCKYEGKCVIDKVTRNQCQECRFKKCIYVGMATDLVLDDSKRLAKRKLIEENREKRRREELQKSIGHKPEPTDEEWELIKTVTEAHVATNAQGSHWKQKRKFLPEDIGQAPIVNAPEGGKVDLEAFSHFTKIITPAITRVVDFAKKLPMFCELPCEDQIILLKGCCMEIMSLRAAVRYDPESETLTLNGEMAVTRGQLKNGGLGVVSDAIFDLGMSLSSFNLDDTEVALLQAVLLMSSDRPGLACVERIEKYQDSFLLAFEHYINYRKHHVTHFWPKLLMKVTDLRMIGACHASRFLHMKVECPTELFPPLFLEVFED
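Human TRb LBD (0.6 uM) plus Texas Red-labeled SRC2 peptide (20 nM), 1uM T3, 5% DMSO, 5 hr at ambient temperature. Decreased polarization (555/632 nm) flags inhibition; data normalized to free and bound peptide controls.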
Tau fluor cs: Counterscreen qHTS for Inhibitors of Tau Fibril Formation, Fluorescence Polarization; tau K18 P301L Alexa594 fluorescence, heparin fibrillization; Potency, µM (top dose mostly 57.7 µM), inactives show at the highest dose activity change, negative = decrease; 280,000 compounds, 0.93% hits; note: nearly all actives have a fitted effect of over 55% in size
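Human tau K18 P301L (15 uM unlabeled, 0.24 uM Alexa 594-labeled) in 100 mM sodium acetate pH 7 with 20 uM heparin, 6 hr at 37 C. ThT 30 uM added, 1 hr ambient; Alexa 594 FP and total fluorescence read at 555/632 nm.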
TexasRed fluor: Total Fluorescence Counterscreen for Inhibitors of the Interaction of Thyroid Hormone Receptor and Steroid Receptor Coregulator 2 | TRb/SRC2 Texas Red total fluorescence interference | Potency, µM (highest dose often 106 µM), for inactives: at the highest dose fluorescence change, negative = quenching | 280,000 compounds, 0.29% hits; active = well fitted curve in either direction with a large enough effect; inconclusive = small, poorly fitted or top-dose-only effect
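Human TRβ ligand-binding domain (0.6 uM) and Texas Red SRC2 peptide (20 nM) in Tris buffer with 1 uM T3 and 5% DMSO were incubated with pinned compound for 5 hr at ambient temperature. Total fluorescence was computed as S + 2P (555/632 nm).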
Starred values were filed as active, the others as inactive; ? = inconclusive; · = not tested or not shown; [ ] = remark or other dose. Compounds with a hit are over-represented: about 3.1% of the library has one in this group of screens. Unless noted, calls come from the whole dose curve; as a rule, active = well fitted curve in the direction sought with a large enough effect; inconclusive = small, poorly fitted or top-dose-only effect, or another doubt; inactive = no such curve, though single readings can be large; an effect the other way counts as inactive or inconclusive. Unless noted, % is set by controls: 0 for no effect and ±100 for the full control effect; potency is the fitted concentration of half-maximal effect.

SMILES | Tau fibril ThT | Tau fibril FP | TRb SRC2 PPI | Tau fluor cs | TexasRed fluor
CCC(=O)Nc1c(C#N)c2nc3ccccc3nc2n1C1CCCCC1 | -12% | 7% | -4% | 2% | 0%
O=C(N/N=C/c1ccc(N2CCOCC2)cc1)c1ccccn1 | 14µM* | -3% | 1% | -17% | -2%
O=C(O)c1cc(N/N=C/C(Cl)=C/c2ccccc2)ccc1Cl | 14µM* | -4% | -4% | -29% | -3%
CCCS(=O)(=O)N1CC(=O)N(c2cc(C)ccc2C)C(C)(C(=O)NC2CCCCCC2)C1 (stereo not given) | -1% | -3% | -10% | -2% | 25µM*[quencher]
COc1cc2c(cc1OC)n(Cc1cccc(C(F)(F)F)c1)c(=O)n1nc(-c3ccccc3)nc21 | -1% | -8% | -26%[53 µM] | -25% | ?
O=[N+]([O-])c1cccc(/C=C/c2nc(C=Nc3ccc4ccccc4c3)c(O)o2)c1 | 2µM* | -3% | -1% | -15% | -6%
Cc1ccc(C(=O)[C@@H]2[C@H]3C4COC(O4)C(=O)[C@@H]3[C@H]3C=Cc4ccccc4N32)cc1 (stereo not given in full) | 22µM* | ? | -5% | ? | 1%
CC1=C(CCC(=O)O)c2cc3nc(cc4[nH]c(cc5[nH]c(cc1n2)c(C)c5C(C)O)c(C)c4C(C)O)C(C)=C3CCC(=O)O (stereo not given) | ? | ? | 35µM* | -23% | 45µM*[fluorescent]
Nc1[nH]n(-c2ccccc2)c(=O)c1N=Nc1ccccc1 | 2.5µM* | 12% | -2% | 5µM*[quencher] | -7%
CCC1CCCCN1CCCNC(=O)c1sc2nc(C)cc(C)c2c1-n1cccc1 (stereo not given) | ? | 0% | -1% | -6% | -2%
CCOc1ccc(NCC(=O)N/N=C/C=C/c2ccccc2)cc1 | 11µM* | 5% | -14% | ? | 1%
CCN(CC)c1ccc(/C=N/NC(=O)c2ccc3nc[nH]c3c2)c(O)c1 | · | 3% | 1% | 14µM*[quencher] | -8%
CC(OCc1ccccc1)C(NC(=O)OC(C)(C)C)C(=O)NC1COC2CC(n3cc(F)c(=O)[nH]c3=O)OC12 (stereo not given) | · | · | 7% | · | -1%
CCOc1ccc(/C=N/N(C)c2ccccc2)cc1OC | 7.9µM* | ? | -4% | ? | -3%
Cc1cccc(NC(=O)CSc2nnc(-c3ccco3)c(-c3ccco3)n2)c1C | 7.9µM* | 13µM* | -12% | ? | ?
O=[N+]([O-])c1ccc(/C=C2\CCC(C3=CCCC3)=C2N2CCOCC2)cc1 | 16µM* | ? | 2% | ? | 1%
CN(C)c1ccc(NC(=O)c2cnsn2)cc1 | 10µM* | -2% | 3% | -21% | -1%
Cc1ccc(-c2c(C(=O)N3CCN(c4cccc(C)c4C)CC3)oc(=O)c3ccccc23)cc1 | -7% | -9% | 2% | -3% | -3%
Cc1ccccc1OCCNc1cc(N2CCNCC2)ccc1[N+](=O)[O-] | 16µM* | ? | -1% | ? | -3%
C/C=C/C(=O)Nc1cccc(C2=NOC3(C2)C[C@@H](C(N)=O)N(C(=O)c2cc([N+](=O)[O-])cc([N+](=O)[O-])c2)C3)c1 (stereo not given in full) | -5% | 3% | -6% | -4% | -1%
O=C(O)c1ccc(-c2ccc(/C=N/Nc3ccc([N+](=O)[O-])cc3)o2)cc1 | · | -6%[0.0958 µM] | 0% | 11%[0.0958 µM] | -11%
CC1CCN(C(=O)CSc2c3c(nc4ccc(Cl)cc24)CCCC3)CC1 | ? | -11% | 1% | -7% | -3%
O=C(/C=C/c1cccs1)c1ccc(N2CCOCC2)cc1 | 16µM* | -5% | 3% | -22% | -4%
CC1CCN(c2ccc(/C=C(\C#N)c3nn(-c4ccccc4)c(N)c3C#N)cc2[N+](=O)[O-])CC1 | ? | -9% | -2% | ? | 0%
COc1cccc(-c2cnc(NCc3ccccc3Cl)n2C)c1 | ? | 8% | 3% | ? | 4%
SMILES | Tau fibril ThT | Tau fibril FP | TRb SRC2 PPI | Tau fluor cs | TexasRed fluor
CCC(C)(C)C1CCC(O)CC1 (stereo not given) | · | · | 1%[201 µM] | · | 1%[201 µM]
COc1ccc(OC(=O)c2nc(SCc3ccccc3C)ncc2Cl)cc1 | -17% | -5% | -16% | -18% | -3%
CCOC(=O)c1c(C)n(OC)c2ccc3c(no[n+]3[O-])c12 | -10% | -6% | 0% | -9% | 0%
CCOc1ccc(/C=N/Nc2ccccn2)cc1OC | ? | 5% | -1% | -14% | 1%
CC1=CC(=C(C#N)c2nc3ccccc3s2)C=C(C)N1CC1CCCO1 (stereo not given) | ? | ? | 4% | 7.9µM*[quencher] | -7%
CCOc1ccc(Nc2cc(Nc3ccccc3OCC)nc(C=C(C#N)C#N)n2)cc1 | 2.8µM* | 1% | -2% | -19% | -7%
COc1ccccc1OCCNc1cc(N2CCCCC2)ccc1[N+](=O)[O-] | ? | 12% | -4% | -22% | -5%
Cc1cc(SCC(=O)c2ccc(O)c(O)c2)nc2ccccc12 | ? | -6% | 2% | 28µM*[quencher] | -2%
Cc1ccc(N=Nc2c(N)nn(-c3ccccc3)c2N)cc1 | 4.5µM* | -6% | 1% | ? | -2%
O=[N+]([O-])c1ccc(N2CCOCC2)cc1O | ? | -2% | -11% | -14% | -4%
CC(=O)N1CCc2cc(S(=O)(=O)NC(CC(C)C)C(=O)NCCc3ccc(C)cc3)ccc21 (stereo not given) | -8% | -1% | -10% | -17% | 1%
O=C(/C=C/c1ccco1)NC(=S)Nc1ccccc1O | 22µM* | -20% | 1% | ? | -1%
Cc1c(NC(=O)/C(C#N)=C/c2ccc(-c3ccccc3Cl)o2)c(=O)n(-c2ccccc2)n1C | ? | 8% | 4% | -10% | -4%
Oc1ccc(/C=N/Nc2nc(-c3cccnc3)nc3ccccc23)c(O)c1 | 2.2µM* | ? | 9% | 11µM*[quencher] | -17%
Cc1cc(C)c(N)c(C(=O)O)c1 | -1% | 2% | 5% | 8% | 0%

Screening data as filed in PubChem.
